Results from PubChem BioAssay AID687001 (Broad Institute, 2013).
Entries with a potency or affinity are not part of this list. The source made the active and inactive calls.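 Rule for the calls: active = signal-lowering compounds whose fitted half-maximal concentration is at or below twice the top tested dose in every run; inconclusive = runs disagree, flat 30 to 70% inhibition, or poor curve fit; inactive = the rest.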

biological target: Protein S100-A4 (Homo sapiens) (UniProt P26447); assay: S100A4-myosin IIA binding inhibitor potency, dose response, biochemical, fluorescence polarization, cherry-picked hits (AID 687001); conditions: FP, S100A4/TAMRA-myosin IIA peptide binding; series mostly up to 11 µM; activity change, negative = inhibition: at the top concentration;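 note: 0% = DMSO neutral control wells and -100% = TFP positive control wells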
Sequence (P26447 whole entry, looked up): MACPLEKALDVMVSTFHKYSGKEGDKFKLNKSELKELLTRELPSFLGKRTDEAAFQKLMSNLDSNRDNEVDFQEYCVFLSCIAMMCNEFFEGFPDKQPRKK

| Structure (SMILES) | activity change, negative = inhibition |
| --- | --- |
| COc1ccc(NC(=O)CN(C)C(=O)c2ccc(N3CCCC3)c([N+](=O)[O-])c2)cc1 | 0.18% (inactive) |
| CCCCn1c(O)c(/C=C2\C=Nc3ccccc32)c(=O)[nH]c1=O | 19% (inactive) |
| N#Cc1ccc(-c2ccc([C@@H]3[C@@H](CO)N4C(=O)CN(C(=O)C5CC5)C[C@H]34)cc2)cc1 | 2.66% (inactive) |
| Cc1ccc(S(=O)(=O)N[C@H]2C=C[C@H](CC(=O)O)O[C@@H]2CO)cc1 | 2.12% (inactive) |
| CC(=O)Nc1ccc(S(=O)(=O)c2ccc([N+](=O)[O-])cc2)cc1 | -4.99% (inactive) |
| CN1CCN(C(=O)C[C@@H]2C=C[C@@H](NS(=O)(=O)c3cccc(F)c3)[C@@H](CO)O2)CC1 | -1.92% (inactive) |
| COc1ccc(C(CNC(=O)CNC(=O)c2ccc(F)cc2)N2CCCC2)cc1 (stereo not drawn) | -0.057% (inactive) |
| CCCC(=O)Nc1ccc2c(c1)OC[C@H](C)NC[C@H](C)[C@H](OC)CN(C)C2=O | -2.13% (inactive) |
| CNC[C@H]1Oc2c(NC(=O)Nc3ccc(C(F)(F)F)cc3)cccc2C(=O)N([C@@H](C)CO)C[C@H]1C | 9.1% (inactive) |
| CO[C@@H]1CN(C)C(=O)c2cc(NC(C)=O)ccc2OC[C@H](C)N(Cc2cncnc2)C[C@H]1C | -1.37% (inactive) |
| Cc1cc2cc(CNC(=O)Nc3cccc(Cl)c3)ccc2n1C | -16.4% (inactive) |
| Cc1ccc(C(=O)COC(=O)C2CC3CCCC(C2)C3=O)cc1[N+](=O)[O-] (stereo not drawn) | -2.18% (inactive) |
| C[C@@H]1CCCCO[C@@H](CN(C)C(=O)CCC(F)(F)F)[C@@H](C)CN([C@@H](C)CO)C(=O)c2cc(NC(=O)c3ccccc3)ccc2O1 | 1.8% (inactive) |
| CCC(Sc1nc2ccncc2[nH]1)C(=O)Nc1ccc(C)c(Cl)c1 (stereo not drawn) | -0.285% (inactive) |
| O=C(Nc1ccccc1F)N[C@H]1CC[C@H](CCNC(=O)C2CCCCC2)O[C@H]1CO | 0.987% (inactive) |
| C[C@@H]1CN([C@H](C)CO)C(=O)c2cc(C3=CCCC3)cnc2O[C@@H]1CN(C)Cc1ccc(F)cc1 | 3.31% (inactive) |
| Cc1cc(/C(N)=N/OC(=O)Nc2ccccc2)no1 | 0.941% (inactive) |
| COc1ccc(/C=C(\C#N)C(=O)c2cccn2C)cc1 | -18% (inactive) |
| Cc1ccc(C2=N/C(=C\c3ccc(F)cc3)C(=O)N2)cc1 | -3.9% (inactive) |

| Structure (SMILES) | activity change, negative = inhibition |
| --- | --- |
| COc1ccccc1-c1noc2c1C(=O)N(Cc1cn(-c3ccc(Cl)cc3)nn1)CC2 | -3.34% (inactive) |
| CCCNC(=O)N1C[C@H](O)COC[C@@H]2O[C@H](CC(=O)N[C@H]3CCN(Cc4ccccc4)C3)CC[C@H]21 | 1.92% (inactive) |
| Cn1cnc(CCNC(=O)C[C@H]2CC[C@H]3[C@@H](COC[C@@H](O)CN3C(=O)C3CC3)O2)c1 | -2.99% (inactive) |
| C[C@@H]1CCCCO[C@@H](CN(C)C(=O)C2CCCCC2)[C@@H](C)CN([C@H](C)CO)C(=O)c2cc(NC(=O)Nc3cccc4ccccc34)ccc2O1 | 8.36% [at 10 µM] (inactive) |
| O=C(Cc1ccccn1)N[C@@H]1CC[C@@H](CCNS(=O)(=O)c2cccc(F)c2)O[C@H]1CO | 9.21% (inactive) |
| O=C(C[C@H]1CC[C@H](NS(=O)(=O)c2cccc(F)c2)[C@@H](CO)O1)NCc1ccc2c(c1)OCO2 | 4.88% (inactive) |
| COc1cc(/C=C2\SC(=S)N(NC(=O)c3cccc(O)c3)C2=O)ccc1O | 60.1% (inactive) |
| CCC(=O)N1C[C@H](C)[C@@H](OC)CN(C)C(=O)c2ccc(NC(=O)Nc3ccccc3)cc2OC[C@H]1C | 2.16% (inactive) |
| C[C@@H]1CN([C@@H](C)CO)C(=O)c2cc(/C=C/c3ccccc3)cnc2O[C@H]1CN(C)S(=O)(=O)c1cccs1 | 11% (inactive) |
| CCC(=O)N(C)C[C@H]1Oc2ncc(-c3ccc(C(=O)N(C)C)cc3)cc2C(=O)N([C@@H](C)CO)C[C@H]1C | 3.86% (inactive) |
| O=C(CN1C(=O)/C(=C/c2ccccc2Cl)SC1=S)NC1C=CS(=O)(=O)C1 (stereo not drawn) | 17.7% (inactive) |
| CCn1c(SCC(=O)O)nnc1-c1ccc2[nH]c(C)c(C)c2c1 | -3.04% (inactive) |
| CC(C)NC(=O)N(C)C[C@@H]1Oc2ccc(NS(=O)(=O)c3ccccc3)cc2C(=O)N([C@H](C)CO)C[C@@H]1C | 7.22% (inactive) |
| CCCN1CCN(CCCNC(=O)C(CC)n2nc(C)c3sc4ccccc4c3c2=O)CC1 (stereo not drawn) | 5.91% (inactive) |
| CC(=O)c1c(C)[nH]c(C(=O)OCc2csc(CC(=O)Nc3ccccc3C)n2)c1C | 8.31% (inactive) |
| COc1cc(Cl)ccc1OCc1cc(C(=O)N(C)Cc2nnc(C)o2)no1 | 0.129% (inactive) |
| O=C(c1ccccc1)c1ccc2nc(N3CCCCC3)c3nncn3c2c1 | 4.91% (inactive) |
| COc1ccccc1CNC(=O)COC(=O)CSc1ccc(Cl)cc1 | -3.44% (inactive) |
| CCOc1ccc(C(=O)NC2CCN(C(=O)Nc3ccc(F)cc3)CC2)cc1 | 2.33% (inactive) |
